Data as given in PubChem BioAssay AID1159580 (chemical genetic matrix, 2015).
In all, about 5,500 compounds went through this assay and about 2,000 (36%) were called active. Another 18% or so got no clear call; they are omitted. No stated cut-off is given here; in the data, active means normalized growth mostly below about 0.91 (no sharp cut-off); inconclusive means no clear call, values can overlap the other calls; inactive means mostly above about 0.92. Some of the results follow.

Test: chemical genetic growth profiling, strain panel (AID 1159580);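 further: tested at 20 µM; growth read once vehicle control cultures reached saturation at 30 °C; 1 = growth at the plate median or of vehicle wells; lower values mean less growth of the strain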
Settings: growth OD

Measured: normalized growth

O=C(O)CCOc1ccc(Cl)cc1
active: S. cerevisiae deletion strains, locus YBR229C, strain ROT2, active compounds read low 0.795 | S. cerevisiae deletion strains, locus YCL061C, strain MRC1, active compounds read low 0.825 | S. cerevisiae deletion strains, locus YGR078C, strain PAC10, active compounds read low 0.753 | S. cerevisiae deletion strains, locus YHR087W, strain rtc3, active compounds read low 0.729 | S. cerevisiae deletion strains, locus YJL187C, strain SWE1, active compounds read low 0.837 | S. cerevisiae deletion strains, locus YJR043C, strain POL32, active compounds read low 0.913 | S. cerevisiae deletion strains, locus YJR075W, strain HOC1, active compounds read low 0.64 | S. cerevisiae deletion strains, locus YLR058C, strain SHM2 (second series), active compounds read low 0.904 | S. cerevisiae deletion strains, locus YMR219W, strain ESC1, active compounds read low 0.838 | S. cerevisiae deletion strains, locus YMR263W, strain SAP30, active compounds read low 0.859 | S. cerevisiae deletion strains, locus YNL153C, strain GIM3, active compounds read low 0.793 | S. cerevisiae deletion strains, locus YNL322C, strain KRE1, active compounds read low 0.9 | S. cerevisiae deletion strains, locus YPL055C, strain LGE1, active compounds read low 0.763
inactive: S. cerevisiae deletion strains, locus YAL013W, strain DEP1, active compounds read low 0.956 | S. cerevisiae deletion strains, locus YDL101C, strain DUN1, active compounds read low 0.901 | S. cerevisiae deletion strains, locus YDL134C, strain PPH21, active compounds read low 1 | S. cerevisiae deletion strains, locus YEL061C, strain CIN8, active compounds read low 0.999 | S. cerevisiae deletion strains, locus YHR030C, strain SLT2, active compounds read low 1.01 | S. cerevisiae deletion strains, locus YKL190W, strain CNB1, active compounds read low 1 | S. cerevisiae deletion strains, locus YLR039C, strain RIC1, active compounds read low 0.979 | S. cerevisiae deletion strains, locus YLR085C, strain ARP6, active compounds read low 1 | S. cerevisiae deletion strains, locus YLR262C, strain YPT6, active compounds read low 0.993 | S. cerevisiae deletion strains, locus YML094W, strain GIM5, active compounds read low 1.01 | S. cerevisiae deletion strains, locus YMR307W, strain GAS1, active compounds read low 0.895 | S. cerevisiae deletion strains, locus YNL298W, strain CLA4 (second series), active compounds read low 1.03 | S. cerevisiae deletion strains, locus YNR030W, strain Alg12, active compounds read low 1 | S. cerevisiae deletion strains, locus YPL241C, strain CIN2, active compounds read low 0.954 | S. cerevisiae deletion strains, locus YPR135W, strain CTF4, active compounds read low 1.11 | S. cerevisiae strains, strain wild type, active compounds read low 1.01
